# Measured values as given in PubChem BioAssay.
# A number with no mark means an inactive call. A call without a number means that no potency is given here. For some of these results: Potency and affinity values are given separately. Calls of active or inactive are those of the source. Unless noted, how the calls were made is not given here.
# Tests used:
# [1] = antimalarial activity against Dd2 strain (AID 2302;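 active means growth inhibition above 50% at the single 2 µM test dose, taken to imply half-maximal potency below 2 µM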); details: P. falciparum Dd2 in RBCs, LDH growth readout, 72 h; at 2 µM; hits give high values
# [2] = human hepatoma cell viability loss – ATP luminescence, cytotoxicity control for P. falciparum antimalarial project, primary screen (AID 2303;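 active means inhibition above 50%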); details: HepG2 viability, 24-48 h, at 10 µM, hits give high values
# [3] = biological target: L-lactate dehydrogenase (Plasmodium falciparum (isolate CDC / Honduras)) (UniProt Q27743); test: PfLDH activity inhibition – cell lysate, 3D7 strain, counter-screen for P. falciparum growth inhibition project (AID 2304); details: P. falciparum 3D7 crude extract, LDH APAD/NBT absorbance; at 2 µM; hits give high values
# Chain of L-lactate dehydrogenase (Plasmodium falciparum (isolate CDC / Honduras)) (Q27743 whole entry, looked up): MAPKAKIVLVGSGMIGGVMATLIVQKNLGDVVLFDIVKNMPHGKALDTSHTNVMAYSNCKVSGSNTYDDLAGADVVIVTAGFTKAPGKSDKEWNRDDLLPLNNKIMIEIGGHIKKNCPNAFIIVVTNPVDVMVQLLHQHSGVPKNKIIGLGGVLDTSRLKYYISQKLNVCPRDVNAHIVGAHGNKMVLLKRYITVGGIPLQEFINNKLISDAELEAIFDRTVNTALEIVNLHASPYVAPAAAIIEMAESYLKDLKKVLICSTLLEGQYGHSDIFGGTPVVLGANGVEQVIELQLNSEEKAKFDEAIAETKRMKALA
# [4] = inhibition of 3D7 malaria parasite growth – strain 3D7 (AID 2306); details: P. falciparum 3D7 erythrocytic growth, LDH absorbance, 72 h; at 2 µM; hits give high values
# [5] = biological target: Calcium-dependent protein kinase 1 (Plasmodium falciparum (isolate 3D7)) (UniProt P62344); test: PfCDPK1 kinase inhibitors, biochemical, TCAMS library (AID 1159585; cut-off not given, nearly all actives have IC50 up to about 0.98 µM;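 further: inhibitors leave more ATP so luminescence rises with inhibition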); details: recombinant PfCDPK1, Kinase-Glo ATP depletion luminescence
# Chain of Calcium-dependent protein kinase 1 (Plasmodium falciparum (isolate 3D7)) (P62344 whole entry, looked up): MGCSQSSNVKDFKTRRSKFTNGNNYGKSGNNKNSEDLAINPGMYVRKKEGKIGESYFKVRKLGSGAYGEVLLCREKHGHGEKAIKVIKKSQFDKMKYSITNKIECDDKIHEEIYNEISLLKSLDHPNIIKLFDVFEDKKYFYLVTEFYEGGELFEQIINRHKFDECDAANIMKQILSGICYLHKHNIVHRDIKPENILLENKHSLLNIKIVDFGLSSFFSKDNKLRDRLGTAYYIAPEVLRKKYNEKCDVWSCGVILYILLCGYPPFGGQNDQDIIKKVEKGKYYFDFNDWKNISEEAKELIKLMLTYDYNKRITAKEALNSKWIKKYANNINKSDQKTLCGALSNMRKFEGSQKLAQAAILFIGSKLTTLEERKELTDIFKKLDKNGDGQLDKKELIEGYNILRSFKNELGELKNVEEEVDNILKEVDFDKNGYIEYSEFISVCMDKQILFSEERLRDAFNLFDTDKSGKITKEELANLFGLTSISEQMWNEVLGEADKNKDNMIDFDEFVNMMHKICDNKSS
# [6] = biological target: Plasmodium falciparum protein kinase 6 (PK6, PF3D7_1337100) (UniProt Q8IDW1); test: PfPK6 kinase inhibitors, biochemical, TCAMS library (AID 1159586); details: recombinant PfPK6, Kinase-Glo ATP depletion luminescence
# Chain of Plasmodium falciparum protein kinase 6 (PK6, PF3D7_1337100) (Q8IDW1 1-305): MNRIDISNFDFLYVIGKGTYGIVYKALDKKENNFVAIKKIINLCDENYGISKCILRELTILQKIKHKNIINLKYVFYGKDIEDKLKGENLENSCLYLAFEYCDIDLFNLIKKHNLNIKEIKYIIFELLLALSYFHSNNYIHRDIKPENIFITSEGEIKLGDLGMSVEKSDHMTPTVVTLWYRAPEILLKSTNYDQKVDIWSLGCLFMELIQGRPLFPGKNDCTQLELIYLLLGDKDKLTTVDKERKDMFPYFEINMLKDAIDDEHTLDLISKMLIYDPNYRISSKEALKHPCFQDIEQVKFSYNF
# [7] = biological target: Protein kinase 7 (PK7), Plasmodium falciparum 3D7 (PF3D7_0213400) (UniProt Q7YTF7); test: inhibition of Plasmodium PK7 catalytic activity – biochemical, TCAMS antimalarial set, Kinase-Glo luminescence (AID 1159587); details: recombinant PfPK7, Kinase-Glo ATP depletion luminescence
# Chain of Protein kinase 7 (PK7), Plasmodium falciparum 3D7 (PF3D7_0213400) (Q7YTF7 1-343): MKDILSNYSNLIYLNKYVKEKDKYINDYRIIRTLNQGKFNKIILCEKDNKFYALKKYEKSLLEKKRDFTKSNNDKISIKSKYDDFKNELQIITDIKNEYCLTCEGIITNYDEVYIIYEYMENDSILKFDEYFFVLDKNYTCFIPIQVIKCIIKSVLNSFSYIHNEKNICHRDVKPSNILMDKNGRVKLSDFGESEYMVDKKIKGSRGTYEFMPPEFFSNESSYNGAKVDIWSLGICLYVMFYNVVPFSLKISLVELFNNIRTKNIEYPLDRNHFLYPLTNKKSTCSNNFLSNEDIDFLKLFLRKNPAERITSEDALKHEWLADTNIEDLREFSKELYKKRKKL
# [8] = biological target: Calcium-dependent protein kinase 4 (Plasmodium falciparum (isolate 3D7)) (UniProt Q8IBS5); test: PfCDPK4 kinase inhibitors, biochemical, TCAMS library (AID 1159588; cut-off not given, nearly all actives have IC50 up to about 0.91 µM); details: recombinant PfCDPK4, Kinase-Glo ATP depletion luminescence
# Chain of Calcium-dependent protein kinase 4 (Plasmodium falciparum (isolate 3D7)) (Q8IBS5 whole entry, looked up): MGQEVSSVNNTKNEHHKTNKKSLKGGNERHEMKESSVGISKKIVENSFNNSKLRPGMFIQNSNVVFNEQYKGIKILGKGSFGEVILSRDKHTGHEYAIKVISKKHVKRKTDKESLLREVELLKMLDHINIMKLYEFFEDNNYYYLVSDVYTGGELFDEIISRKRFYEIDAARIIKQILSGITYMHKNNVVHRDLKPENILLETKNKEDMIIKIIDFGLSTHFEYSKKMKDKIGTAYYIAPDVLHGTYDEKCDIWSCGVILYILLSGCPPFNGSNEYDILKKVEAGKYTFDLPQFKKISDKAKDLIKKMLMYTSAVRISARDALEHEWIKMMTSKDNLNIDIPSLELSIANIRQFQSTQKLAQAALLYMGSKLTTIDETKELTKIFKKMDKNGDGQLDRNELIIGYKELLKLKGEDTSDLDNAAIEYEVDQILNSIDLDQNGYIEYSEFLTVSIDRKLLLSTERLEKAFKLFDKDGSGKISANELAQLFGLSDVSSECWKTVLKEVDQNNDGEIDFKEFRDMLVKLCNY
SMILES,growth inhibition [1],inhibition [2],inhibition [3] [%],growth inhibition [4],outcome [5],outcome [6],outcome [7],outcome [8]
CCOCCCn1c(=N)c(C(=O)NC(C)c2ccccc2)cc2c(=O)n3cccc(C)c3nc21 (stereo not given),31%,24%,-4,95% (active),inactive,inactive,inactive,inactive
O=C(COc1ccccc1Cc1ccccc1)Nc1cc(Cl)ccc1-n1cncn1,93% (active),5%,-2,92% (active),inactive,inactive,inactive,inactive
Cc1cc(N[C@@H](CC(C)C)C(=O)NCc2cccc(F)c2)nc(NCCc2ccccc2)n1,33%,6%,-1,88% (active),inactive,inactive,inactive,inactive
O=C(Nc1ccccc1Cc1ccccc1)c1ccccc1[N+](=O)[O-],59% (active),-6%,3,98% (active),inactive,inactive,inactive,inactive
COC(=O)c1cc(NC(=O)Nc2ccc(Cn3ncc(N4CCCNCC4)c(Cl)c3=O)cc2)cc(C(=O)OC)c1,90% (active),-3%,3,96% (active),inactive,inactive,inactive,inactive
COC(=O)Nc1nc2cc3c(cc2s1)OCCO3,-1%,-12%,1,99% (active),inactive,inactive,inactive,inactive
O=C(/C=C/c1ccc(C(F)(F)F)cc1)N1CCC(CCN2CCC(c3c[nH]c4ccccc34)CC2)CC1,77% (active),70% (active),-11,100% (active),inactive,inactive,inactive,inactive
CC(=O)Nc1ncc(C(=O)Nc2cccc(-c3cccc(-c4nc5c(C)cccc5[nH]4)c3)c2)s1,64% (active),15%,4,94% (active),inactive,inactive,inactive,inactive
COc1cc2nc(N3CC(C)N(C(=O)Cc4ccc(-c5ccccc5)cc4)C(C)C3)nc(N)c2cc1OC (stereo not given),12%,26%,-5,100% (active),inactive,inactive,inactive,inactive
Cn1cnc2c(SCc3ccc(OCc4ccccc4)cc3)ncnc21,87% (active),1%,-6,95% (active),inactive,inactive,inactive,inactive
Clc1ccc(Nc2nc3ccc(Cl)cc3nc2Nc2ccc(Cl)cc2)cc1,99% (active),79% (active),3,99% (active),inactive,inactive,inactive,inactive
O=C(NC1CCN(Cc2ccc(O)cc2)CC1)c1ccc(Cl)c(Cl)c1,3%,1%,4,95% (active),inactive,inactive,inactive,inactive
COc1ccc(-c2nc3nc4ccccc4cc3[nH]2)c(OCC(O)CNC(C)C)c1 (stereo not given),96% (active),19%,-1,98% (active),inactive,inactive,inactive,inactive
COC(=O)c1cc(OC2CCOC2=O)cc2c1OC(C)(C)O2 (stereo not given),-1%,6%,2,97% (active),inactive,inactive,inactive,inactive
COc1ccc(Cn2c(Nc3cccc(C(F)(F)F)c3)nc3cc(C(=O)NCCN4CCCC4)cnc32)cc1Cl,31%,10%,0,97% (active),inactive,inactive,inactive,inactive
C=CCOC(=O)N1CCC(CNCc2cccc(-c3cccc(-c4nc5ccc(F)cc5[nH]4)c3)c2)C1 (stereo not given),49%,20%,0,102% (active),inactive,inactive,inactive,inactive
COc1ccc2nccc(N3CCC(O)(CCNCc4ccc5c(n4)NC(=O)CO5)CC3)c2n1,24%,18%,-4,100% (active),inactive,inactive,inactive,inactive
Cc1cc(-c2c[nH]c3ncc(-c4cccc5ncccc45)cc23)ccc1C(=O)O,77% (active),31%,-7,99% (active),inactive,inactive,inactive,inactive
CCCCCN1CCC(NC(=O)c2ccc(C(=O)Nc3ccc(C(C)C)cc3)cc2)C1 (stereo not given),17%,38%,2,95% (active),inactive,inactive,inactive,inactive
CCCCCCCCNCc1c(O)ccc2ccccc12,94% (active),-11%,0,99% (active),inactive,inactive,inactive,inactive
